Source: PubChem BioAssay (Tox21)
“And” between values parts separate entries of the source, which are not always exact repeats. Equal values may be shown once. Records with an inconclusive call do not appear. Where a call stands in place of a potency, no number is given. More than one record can exist for a structure, and the calls need not agree. The source made the active and inactive calls. Unless noted, calls follow the shape of the dose curve; as a rule, active = well fitted curve in the direction sought with a large enough effect in the repeat runs; inconclusive = weak or mixed curves; inactive = no such curve, though single readings can be large; an effect the other way counts as inactive or inconclusive.

Legend:
[1] = qHTS assay to identify small molecule antagonists of the estrogen related receptor (ERR) signaling pathway from Tox21 library - cell viability counter screen (AID 1224834); also: nearly all actives have a fitted effect of over 30% in size; also: potency is read from the fitted curve at half-maximal effect
Method in brief: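 Multiplexed viability counter screen in ERR cells: 17.5 h compound exposure at 37 C, CellTiter-Fluor added, 30 min at 37 C/5% CO2, fluorescence read.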

[2] = biological target: Luciferin 4-monooxygenase (Photinus pyralis) (UniProt P08659); test: qHTS assay to identify small molecule inhibitors of firefly luciferase (AID 1224835); also: nearly all actives have a fitted effect of over 25% in size; also: potency is read from the fitted curve at half-maximal effect
Sequence of Luciferin 4-monooxygenase (Photinus pyralis) (P08659 whole entry, looked up): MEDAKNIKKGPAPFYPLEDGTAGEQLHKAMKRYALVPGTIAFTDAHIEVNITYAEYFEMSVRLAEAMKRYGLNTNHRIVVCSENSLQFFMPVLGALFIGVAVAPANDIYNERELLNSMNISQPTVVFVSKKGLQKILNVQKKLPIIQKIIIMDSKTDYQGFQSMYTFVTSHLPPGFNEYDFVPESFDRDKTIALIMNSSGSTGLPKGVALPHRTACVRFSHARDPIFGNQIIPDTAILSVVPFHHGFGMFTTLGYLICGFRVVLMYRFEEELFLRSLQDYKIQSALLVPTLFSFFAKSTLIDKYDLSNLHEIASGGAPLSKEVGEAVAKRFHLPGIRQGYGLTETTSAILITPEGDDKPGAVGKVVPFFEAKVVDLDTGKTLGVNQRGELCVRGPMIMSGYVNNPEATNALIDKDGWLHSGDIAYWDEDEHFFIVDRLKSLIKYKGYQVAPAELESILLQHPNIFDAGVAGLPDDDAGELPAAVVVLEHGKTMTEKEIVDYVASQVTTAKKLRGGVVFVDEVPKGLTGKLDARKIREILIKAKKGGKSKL
Method in brief: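 Biochemical qHTS: compounds run as interplate titrations against purified firefly enzyme, with D-luciferin and ATP each at its KM concentration. Light output recorded by CCD imaging.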

[3] = qHTS assay to identify small molecule agonists of the constitutive androstane receptor (CAR) signaling pathway - cell viability counter screen (AID 1224836); also: nearly all actives have a fitted effect of over 45% in size; also: potency is read from the fitted curve at half-maximal effect
Method in brief: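 Double-stable HepG2 hepatoma cells (hCAR plus CYP2B6-2.2kb) are treated for 23 h at 37 C with test compounds in 15-point concentration series. PK11195 at 0.75 uM final is co-added. Cell viability is quantified by CellTiter-Fluor.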

[4] = qHTS assay to identify small molecule antagonists of the constitutive androstane receptor (CAR) signaling pathway - cell viability counter screen (AID 1224837); also: nearly all actives have a fitted effect of over 45% in size; also: potency is read from the fitted curve at half-maximal effect
Method in brief: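 Read-out: CellTiter-Fluor fluorescence after 23 hr at 37 C/5% CO2. Cells: HepG2 double-stable for hCAR and CYP2B6-2.2kb. Compounds tested at 15 concentrations in the presence of CITCO, final concentration 50 nM.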

[5] = biological target: Nuclear receptor subfamily 1 group I member 3 (Homo sapiens) (UniProt Q14994); test: qHTS assay to identify small molecule antagonists of the constitutive androstane receptor (CAR) signaling pathway (AID 1224838);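 also: HepG2 cells stably expressing hCAR with CYP2B6 luciferase reporter stimulated by CITCO; nearly all actives have a fitted effect of over 40% in size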
Sequence of Nuclear receptor subfamily 1 group I member 3 (Homo sapiens) (Q14994 whole entry, looked up): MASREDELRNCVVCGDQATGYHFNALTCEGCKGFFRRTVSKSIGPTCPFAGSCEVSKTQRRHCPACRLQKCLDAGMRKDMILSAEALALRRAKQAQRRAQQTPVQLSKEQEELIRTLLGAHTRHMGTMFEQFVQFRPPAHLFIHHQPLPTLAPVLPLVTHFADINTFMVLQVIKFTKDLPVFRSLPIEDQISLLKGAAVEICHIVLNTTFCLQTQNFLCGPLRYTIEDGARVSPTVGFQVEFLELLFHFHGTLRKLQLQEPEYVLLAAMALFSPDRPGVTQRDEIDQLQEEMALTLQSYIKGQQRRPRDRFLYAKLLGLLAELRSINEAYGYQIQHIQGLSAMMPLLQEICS
Method in brief: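 Read-out: ONE-Glo luciferase luminescence after 30 min at room temperature. HepG2-CYP2B6-hCAR double-stable cells, compounds in 15-point titration plus 50 nM CITCO final, 24 h at 37 C/5% CO2.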

[6] = biological target: Nuclear receptor subfamily 1 group I member 3 (Homo sapiens) (UniProt Q14994); test: qHTS assay to identify small molecule agonists of the constitutive androstane receptor (CAR) signaling pathway (AID 1224839); also: nearly all actives have a fitted effect of over 15% in size; also: potency is read from the fitted curve at half-maximal effect;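 as to activation: HepG2 cells stably carrying human CAR and a CYP2B6 luciferase reporter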
Method in brief: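 Readout: firefly luciferase luminescence via ONE-Glo. System: HepG2 double-stable for hCAR and CYP2B6-2.2kb. Conditions: 15-point compound titration, PK11195 at 0.75 uM final, 24 h incubation.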

[7] = qHTS assay to identify small molecule antagonists of the estrogen related receptor signaling pathway with the pleiotropic PPARgamma coactivator (PGC) from Tox21 10K library - cell viability counter screen (AID 1224840; active = well fitted cell-killing curve with a large enough effect in the repeat runs, not every such curve was filed as active; also: nearly all actives have a fitted effect of over 40% in size; also: potency is read from the fitted curve at half-maximal effect)
Method in brief: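 Fluorescence read-out of CellTiter-Fluor viability reagent, added after cells had been exposed to compound in DMSO for 17.5 h at 37 C; 30 min development at 37 C/5% CO2. Cells: PGC/ERR line, 2,000/well.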

[8] = qHTS assay to identify small molecule antagonists of the estrogen related receptor signaling pathway with the pleiotropic PPARgamma coactivator (PGC) from Tox21 10K library (AID 1224841; call rule not given here; also: actives are mostly falling curves and most rising ones were filed inactive; nearly all actives have a fitted effect of over 50% in size; also: potency is read from the fitted curve at half-maximal effect)
Method in brief: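 Luminescence read-out (One-Glo luciferase reagent, 30 min at room temperature) from PGC/ERR cells exposed to DMSO-dissolved test compounds for 18 h at 37 C; cells, 2,000 per well, had been preincubated 6 h before compound transfer.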

[9] = qHTS assay to identify small molecule agonists of the estrogen related receptor signaling pathway with the pleiotropic PPARgamma coactivator (PGC) from Tox21 10K library (AID 1224842); also: nearly all actives have a fitted effect of over 15% in size
Method in brief: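 PGC/ERR reporter cell line, 2,000 cells per well, incubated 6 h at 37 C before 23 nL compound in DMSO was added. After 18 h at 37 C, One-Glo luminescence read following 30 min at room temperature.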

[10] = qHTS assay to identify small molecule agonists of the hypoxia (HIF-1) signaling pathway - cell viability counter screen (AID 1224844; calls by dose curve; also: nearly all actives have a fitted effect of over 50% in size; also: potency is read from the fitted curve at half-maximal effect)
Method in brief: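 CellTiter-Glo luminescence read-out, 30 min RT, taken in the same wells as the beta-lactamase HRE reporter assay; HRE-bla ME-180 cells, 0.5% dialyzed FBS, 17 hr compound treatment at 37C, 5% CO2.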

[11] = qHTS assay to identify small molecule agonists of H2AX - cell viability counter screen (AID 1224847; calls by dose curve; also: nearly all actives have a fitted effect of over 30% in size; also: potency is read from the fitted curve at half-maximal effect)
Method in brief: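 For this counter screen, overnight-attached CHO-K1 cells received test compounds (15 concentrations, 0.76% DMSO final); 3 hr later at 37C, CellTiter-Glo reagent was added and luminescence recorded after 30 min at room temperature.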

[12] = qHTS assay to identify small molecule antagonists of the estrogen related receptor (ERR) signaling pathway from Tox21 library (AID 1224848); also: nearly all actives have a fitted effect of over 50% in size; also: potency is read from the fitted curve at half-maximal effect
Method in brief: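 Quantitative high-throughput format: ERR reporter cells (2,000/well) pre-incubated 6 h, treated 18 h at 37 C with compounds in DMSO alongside positive and negative controls, then read by ONE-Glo luminescence.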

[13] = qHTS assay to identify small molecule agonists of the estrogen related receptor (ERR) signaling pathway from Tox21 library (AID 1224849; calls by dose curve; also: nearly all actives have a fitted effect of over 15% in size); details: ERR reporter cell line, ONE-Glo luciferase, 18 h
Method in brief: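 Luminescence readout (ONE-Glo, 30 min RT) after 18 h compound exposure at 37 C of NTP-supplied ERR reporter cells; cells were plated 6 h before compound addition by pin tool.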

[14] = qHTS RealTime-Glo MT Cell Viability Assay in HEK293 cells - 32 hour (AID 1224868); also: nearly all actives have a fitted effect of over 50% in size; also: potency is read from the fitted curve at half-maximal effect
Method in brief: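 Quantitative high-throughput screen of the Tox21 10K library in HEK293: cells and RealTime-Glo reagents plated together, compound added at 5 h, luminescence monitored through 40 h at 37 C.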

[15] = A CellTox Green Cytotoxicity Assay to monitor cytotoxicity in HEK293 cells - 0 hour (AID 1224869); also: nearly all actives have a fitted effect of over 50% in size
Method in brief: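 Read-out: fluorescence of a cell-impermeant cyanine dye staining DNA of dead cells, proportional to cytotoxicity. HEK293, 600 cells/well with reagent, compound (23 nL DMSO) added after 5 h; reads at 0, 8, 16, 24, 32, 40 h.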

[16] = qHTS RealTime-Glo MT Cell Viability Assay in HepG2 cells - 40 hour (AID 1224870); also: nearly all actives have a fitted effect of over 50% in size; also: potency is read from the fitted curve at half-maximal effect
Method in brief: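 HepG2 cells (600/well) mixed with RealTime-Glo MT reagent, settled 5 h at 37 C/5% CO2 before compound addition. Nonlytic NanoLuc luminescence from viable-cell prosubstrate reduction read repeatedly during 40 h treatment at 37 C.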

[17] = biological target: Thyrotropin receptor (Homo sapiens) (UniProt P16473); test: qHTS assay to identify small molecule agonists of the thyroid stimulating hormone receptor (TSHR) signaling pathway (AID 1224843; calls by dose curve; also: nearly all actives have a fitted effect of over 45% in size)
Sequence of Thyrotropin receptor (Homo sapiens) (P16473 whole entry, looked up): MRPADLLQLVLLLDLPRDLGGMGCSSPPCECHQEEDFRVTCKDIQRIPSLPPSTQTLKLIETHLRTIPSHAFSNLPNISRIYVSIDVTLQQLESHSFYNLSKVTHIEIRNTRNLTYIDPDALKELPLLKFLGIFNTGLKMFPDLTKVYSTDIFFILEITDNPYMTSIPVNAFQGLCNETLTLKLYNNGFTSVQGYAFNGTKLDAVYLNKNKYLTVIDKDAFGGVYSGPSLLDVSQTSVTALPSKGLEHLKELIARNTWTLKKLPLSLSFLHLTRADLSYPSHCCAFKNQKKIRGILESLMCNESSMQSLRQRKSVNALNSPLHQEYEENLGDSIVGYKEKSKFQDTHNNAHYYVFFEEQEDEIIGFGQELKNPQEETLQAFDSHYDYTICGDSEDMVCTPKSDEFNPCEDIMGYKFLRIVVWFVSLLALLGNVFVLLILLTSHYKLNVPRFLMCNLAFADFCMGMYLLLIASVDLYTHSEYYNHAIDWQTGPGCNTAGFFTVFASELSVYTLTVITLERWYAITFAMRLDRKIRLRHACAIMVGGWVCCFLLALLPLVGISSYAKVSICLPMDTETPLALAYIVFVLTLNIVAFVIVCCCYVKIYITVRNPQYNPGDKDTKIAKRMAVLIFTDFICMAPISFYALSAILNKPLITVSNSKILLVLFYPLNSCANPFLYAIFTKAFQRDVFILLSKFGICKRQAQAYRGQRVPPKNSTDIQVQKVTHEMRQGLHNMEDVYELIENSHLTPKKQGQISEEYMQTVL
Method in brief: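 Agonist-mode screen: TSHR HEK293 cells received test chemicals for half an hour at room temperature, then HTRF cAMP detection reagents for one hour prior to fluorescence measurement. Each chemical ran as a 15-concentration series, triplicated.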

[18] = qHTS assay to identify small molecule agonists of H2AX (AID 1224845; active = well fitted activation curve with a large enough effect in the signal ratio in the repeat runs, not every such curve was filed as active; the % refers to the signal ratio)
Method in brief: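 Wild-type CHO-K1 cells, plated overnight, exposed 3hr at 37C to 15 concentrations (0.76% DMSO final). Lysed, then HTRF anti-pH2AX (S139) cryptate and anti-H2AX-d2 antibodies, 24 hr room temperature; 665/620 nm emission read.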

[19] = qHTS assay to identify small molecule agonists of the hypoxia (HIF-1) signaling pathway (AID 1224846; active = well fitted activation curve with a large enough effect in the signal ratio in the repeat runs, not every such curve was filed as active; the % refers to the signal ratio)
Method in brief: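 Beta-lactamase FRET read-out (CCF4-AM substrate) from ME-180 cells carrying an HRE-driven bla reporter, after 17 hrs compound exposure at 37C/5% CO2. Cells were seeded at 2,000 per well in 0.5% dialyzed FBS medium and preincubated 5 hrs.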

[20] = qHTS RealTime-Glo MT Cell Viability Assay in HepG2 cells - 24 hour (AID 1224867); also: nearly all actives have a fitted effect of over 50% in size
Method in brief: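 Compound treatment began 5 h after plating HepG2 cells (600/well) with NanoLuc luciferase and prosubstrate. Plates stayed at 37 C for 40 h; luminescence was captured at six time points, 0 h through 40 h.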

Q: Which results are given for CN(C)c1ccc2nc3ccc(=[N+](C)C)cc-3sc2c1?
A: Potency [1]: 4.16 µM (active) and 6.11 µM (active) and 5.96 µM (active); Potency [2]: 15.3 µM (active) and 20 µM (active) and 17.4 µM (active); Potency [3]: 24.3 µM (active) and 13.3 µM (active); Potency [4]: 27.3 µM (active) and 11.9 µM (active); Potency [5]: inactive; Potency [6]: 1.54 µM (active) and 750 nM (active); Potency [7]: 2.62 µM (active) and 7.7 µM (active); Potency [8]: 1.86 µM (active) and 1.93 µM (active) and 2.66 µM (active); Potency [9]: inactive; Potency [10]: 5.92 µM (active) and 43.6 µM (active) and inactive; Potency [11]: 21.7 µM (active) and 45 µM (active) and 43.8 µM (active); Potency [12]: 739 nM (active) and 433 nM (active) and 473 nM (active); activity change, positive = activation ([13]; at 42.5 µM (top of the series)): -59.7% (inactive) and -55.3% (inactive); activity change, positive = activation ([13]; at 92.4 µM (top of the series)): -71.3% (inactive); Potency [14]: 1.87 µM (active) and 1.74 µM (active) and 2.68 µM (active); Potency [15]: inactive; Potency [16]: 21 µM (active) and 12.3 µM (active) and 23.9 µM (active)

Q: Which results are given for C[N+]1([O-])CCOCC1?
A: Potency [1]: inactive; Potency [2]: inactive; Potency [3]: inactive; Potency [4]: inactive; Potency [5]: inactive; Potency [6]: inactive; Potency [7]: inactive; Potency [8]: inactive; Potency [9]: inactive; Potency [17]: inactive; Potency [18]: inactive; Potency [19]: inactive; Potency [12]: inactive; activity change, positive = activation ([13]; at 92.4 µM (top of the series)): -0.0985% (inactive); Potency [20]: inactive; Potency [15]: inactive; Potency [16]: inactive

Q: For O=C(O)CP(=O)(O)O, which Potency [1] is on record?
A: inactive

Q: What about the Potency [2] of the same compound?
A: inactive

Q: What about the Potency [3] of the same compound?
A: inactive

Q: And the Potency [4]?
A: inactive

Q: What about the Potency [5] of the same compound?
A: inactive

Q: What about the Potency [6] of the same compound?
A: inactive

Q: And the Potency [7]?
A: inactive

Q: What about the Potency [17] of the same compound?
A: inactive

Q: What about the Potency [10] of the same compound?
A: inactive

Q: What about the Potency [18] of the same compound?
A: inactive

Q: What about the Potency [19] of the same compound?
A: inactive

Q: What about the Potency [11] of the same compound?
A: inactive

Q: What about the Potency [20] of the same compound?
A: inactive

Q: What about the Potency [14] of the same compound?
A: inactive

Q: And the Potency [15]?
A: inactive

Q: And the Potency [16]?
A: inactive

Q: Which Potency [1] does the source give for CC[C@@H](N)CO here?
A: inactive

Q: What about the Potency [2] of the same compound?
A: inactive

Q: What about the Potency [3] of the same compound?
A: inactive

Q: And the Potency [4]?
A: inactive

Q: And the Potency [5]?
A: inactive

Q: What about the Potency [6] of the same compound?
A: inactive

Q: And the Potency [7]?
A: inactive

Q: And the Potency [8]?
A: inactive

Q: And the Potency [9]?
A: inactive

Q: And the Potency [17]?
A: inactive

Q: What about the Potency [10] of the same compound?
A: inactive

Q: And the Potency [18]?
A: inactive

Q: And the Potency [19]?
A: inactive

Q: And the Potency [11]?
A: inactive

Q: What about the Potency [12] of the same compound?
A: inactive

Q: What about the activity change, positive = activation ([13]; at 92.4 µM (top of the series)) of the same compound?
A: -0.0387% (inactive)

Q: What about the Potency [20] of the same compound?
A: inactive

Q: What about the Potency [14] of the same compound?
A: inactive

Q: And the Potency [15]?
A: inactive

Q: And the Potency [16]?
A: inactive

Q: Which Potency [1] does the source give for CCN(CC)C(=O)Nc1ccc(OCC(O)CNC(C)(C)C)c(C(C)=O)c1 (stereo not given) here?
A: inactive

Q: And the Potency [2]?
A: inactive

Q: And the Potency [3]?
A: inactive

Q: And the Potency [4]?
A: inactive

Q: And the Potency [5]?
A: inactive

Q: And the Potency [6]?
A: inactive

Q: And the Potency [7]?
A: inactive

Q: What about the Potency [8] of the same compound?
A: inactive

Q: And the Potency [9]?
A: inactive

Q: And the Potency [17]?
A: inactive

Q: What about the Potency [10] of the same compound?
A: inactive

Q: What about the Potency [18] of the same compound?
A: inactive

Q: What about the Potency [19] of the same compound?
A: inactive

Q: And the Potency [11]?
A: inactive

Q: What about the Potency [12] of the same compound?
A: inactive

Q: And the activity change, positive = activation ([13]; at 42.5 µM (top of the series))?
A: -6.6% (inactive)

Q: And the Potency [20]?
A: inactive

Q: What about the Potency [14] of the same compound?
A: inactive

Q: What about the Potency [15] of the same compound?
A: inactive

Q: And the Potency [16]?
A: inactive

Q: With CC(C)CCOCc1ccccc1 as the compound, how does the Potency [1] read?
A: inactive

Q: And the Potency [2]?
A: inactive

Q: What about the Potency [3] of the same compound?
A: inactive

Q: What about the Potency [4] of the same compound?
A: inactive

Q: What about the Potency [5] of the same compound?
A: inactive

Q: And the Potency [6]?
A: inactive

Q: And the Potency [7]?
A: inactive

Q: What about the Potency [8] of the same compound?
A: inactive

Q: What about the Potency [9] of the same compound?
A: inactive

Q: And the Potency [17]?
A: inactive

Q: And the Potency [10]?
A: inactive

Q: What about the Potency [18] of the same compound?
A: inactive

Q: What about the Potency [19] of the same compound?
A: inactive

Q: And the Potency [11]?
A: inactive

Q: What about the Potency [12] of the same compound?
A: inactive

Q: What about the activity change, positive = activation ([13]; at 92.4 µM (top of the series)) of the same compound?
A: 4.72% (inactive)

Q: And the Potency [20]?
A: inactive

Q: What about the Potency [14] of the same compound?
A: inactive

Q: What about the Potency [15] of the same compound?
A: inactive

Q: What about the Potency [16] of the same compound?
A: inactive
